# Shown are actives, neighbours in structure and some others; about 8.7% of the full set was active somewhere.
# Sfp PPTase inh: Sfp phosphopantetheinyl transferase inhibition | 3.5% of 310,000 active | AID 1490 | Potency, µM, most hits filed as inhibitors | Biochemical Sfp PPTase activity, qHTS | Q9F4F7;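 note: the enzyme is Sfp with the accession as filed and its product quenches rhodamine fluorescence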
#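 Fluorescence-quenching assay: 15 nM Sfp-PPTase preincubated 15 min at room temperature with compound, then 5 uM rhodamine-CoA and 12.5 uM BHQ-2-labelled YbbR peptide added. Fluorescence (ex 525/em 598 nm) read at start and after 30 min; difference gives rate.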
# BAZ2B block: BAZ2B (human) inhibition; AlphaScreen BAZ2B-H3K14Ac peptide displacement; Q9UIF8; Potency, µM (doses to about 114 µM), most hits filed as inhibitors; 4.4% of 360,000 active; note: nearly all actives have a fitted effect of over 60% in size
#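 BAZ2B 50 nM plus b-H3(5-23)K14Ac 50 nM, PBS pH 7.4/0.01% Tween-20, 30 min RT; compound added (max 110 uM), 30 min RT; streptavidin donor/Ni-chelate acceptor beads 10 ug/mL final, 20 min dark; AlphaScreen read.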
# HP1b binding inh: inhibitors of HP1-beta chromodomain binding to methylated histone tails; Potency, µM (titrated, usually from 114 µM), usual class: inhibitors; AlphaScreen HP1-beta / biotin-H3K9me3 peptide binding; 0.56% of 390,000 active; AID 540317; P83916; note: nearly all actives have a fitted effect of over 70% in size
# Target sequence (P83916 whole entry, looked up): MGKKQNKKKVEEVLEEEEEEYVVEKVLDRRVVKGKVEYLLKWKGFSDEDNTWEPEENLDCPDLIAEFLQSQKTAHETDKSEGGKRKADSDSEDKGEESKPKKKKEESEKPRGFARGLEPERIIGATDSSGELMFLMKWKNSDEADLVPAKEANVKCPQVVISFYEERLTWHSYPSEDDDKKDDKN
#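 AlphaScreen: HP1-beta (50 nM) preformed 30 min with biotin-H3(1-18)K9me3 peptide (50 nM) in PBS pH 7.4, 0.01% Tween-20. Compound added for 30 min at RT, then streptavidin donor/nickel chelate acceptor beads (10 ug/mL) for 30 min.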
# JMJD2A Tudor inh: JMJD2A Tudor domain (human) inhibition; AID 504339; 4.4% of 390,000 active; AlphaScreen JMJD2A-Tudor / H3K4me3 peptide binding; O75164; Potency, µM (top dose mostly 114 µM), actives largely listed as inhibitors; note: nearly all actives have a fitted effect of over 50% in size
# G9a block: G9a (human) methyltransferase inhibition | G9a H3K9 monomethylation, AlphaScreen, 2 h | Potency, µM (highest dose often 102 µM), actives largely listed as inhibitors | 8.8% of 350,000 active; note: nearly all actives have a fitted effect of over 75% in size
# Target sequence (Q96KQ7 913-1193 limits assumed): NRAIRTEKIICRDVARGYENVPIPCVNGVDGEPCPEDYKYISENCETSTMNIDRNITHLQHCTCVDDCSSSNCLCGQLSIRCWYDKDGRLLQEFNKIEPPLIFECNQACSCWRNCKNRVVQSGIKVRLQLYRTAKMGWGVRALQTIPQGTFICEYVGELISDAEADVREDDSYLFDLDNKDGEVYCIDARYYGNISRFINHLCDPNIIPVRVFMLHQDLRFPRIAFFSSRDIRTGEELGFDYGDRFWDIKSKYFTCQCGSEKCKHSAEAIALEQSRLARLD
#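 AlphaScreen read-out: biotin-H3K9 peptide (500 nM) methylation by 20 nM enzyme with 20 uM SAM, 2 h at room temperature after 15 min compound preincubation; anti-monomethyl H3K9 antibody plus donor/acceptor beads, 10 min dark.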
# ALOX12 inh: inhibitors of human 12S-lipoxygenase ALOX12; purified 12hLO, xylenol orange hydroperoxide absorbance; Potency, µM (top dose mostly 108 µM), usual class: inhibitors; 1.1% of 580,000 active
#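 Purified human 12hLO (150 nM final) in 25 mM Hepes, 0.01% Triton X-100, pH 7.0 was preincubated 15 min at room temperature with compound. Then 40 uM arachidonic acid was added, 30 min. Hydroperoxide was read by Fe-XO absorbance ratio 573/405 nm.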
# Numbers stand for hits; n = inactive; u = inconclusive; x = no result shown; [ ] = remark or other dose. Calls come from the whole dose curve; as a rule, active = well fitted curve in the direction sought with a large enough effect; inconclusive = small, poorly fitted or top-dose-only effect, or another doubt; inactive = no such curve, though single readings can be large; an effect the other way counts as inactive or inconclusive.
SMILES,Sfp PPTase inh,BAZ2B block,HP1b binding inh,JMJD2A Tudor inh,G9a block,ALOX12 inh
CNC(=S)Nc1ccc(C)c(NC(=S)NC)c1,n,n,u,n,28µM,n
CCC(C)Sc1nc2c(c(=O)[nH]c(=O)n2C)n1Cc1ccccc1Cl (configuration not stated),n,n,n,n,25µM,n
COc1ccccc1CNC(=O)c1ccc(-c2ccccc2Cl)o1,u,u,n,n,28.2µM,u
CCn1nccc1C(=O)N1CC2CC(C1)[C@H]1CCCC(=O)N1C2 (some centres not stated),x,x,x,x,x,n
COC1CCC12CCN(C(=O)c1cnccn1)CC2 (configuration not stated),x,x,x,x,x,n
CCN1CCN(C(=S)Nc2ccc3nc4n(c(=O)c3c2)CCCCC4)CC1,n,n,n,n,45µM,n
O=C(Nc1ccccc1C(F)(F)F)NC1(C(=O)N2CCOCC2)CCCCC1,x,x,n,8.91µM,x,u
O=C([C@@H]1C[C@@H](O)[C@H](O)[C@@H]2NC(=S)N(c3ccc(Cl)cc3)[C@@H]21)N1CCCCC1,x,x,x,x,x,n
Cc1cc2oc(C(=O)Nc3ccc4c(c3)N(C)C(=O)CO4)c(C)c2cc1C,x,x,x,x,x,n
Cc1nc(-c2ccc(Cl)cc2)sc1C1(C)CC(c2cccnc2)=NO1 (configuration not stated),56µM,n,n,n,n,n
COc1ccc(CNc2nccn(-c3ccc(C(C)C)cc3)c2=O)cc1OC,x,x,x,x,x,n
COCCNC(=O)[C@@H]1C[C@@H](O)CN1C1CCN(C(=O)c2nn(C)c3ccccc23)CC1,x,x,x,x,x,n
CCOc1ccc2cc(C(=O)O)[nH]c2c1,x,x,x,x,x,n
CCc1noc(-c2cccn3c(CNC(=O)CCc4cccc(OC)c4)nnc23)n1,x,x,x,x,x,n
CC(=O)Nc1sc2c(c1C(c1ccc(F)cc1)N1CCOCC1)CCCC2 (configuration not stated),n,50µM,n,u,u,n
O=C(Nc1ccc(-c2nnn(CC(=O)N3CCN(C(=O)c4ccco4)CC3)n2)cc1)c1ccc(F)cc1,n,79µM,n,n[11.4 µM],56µM,u
O=C(NC(=S)Nn1cnnc1)c1ccccc1,x,n,n,n,n[2.33 µM],35µM
CCOc1ccc(-n2c(O)cc(=O)[nH]c2=O)cc1,u,n,n,n,70.8µM,n
O=C(O)CC(NCc1ccco1)C(=O)OCCc1ccccc1 (configuration not stated),n,n,n,6.31µM,31.6µM,u
CCc1ccc(NC(=O)Cn2nc(C(F)(F)F)c3c2CCC3)cc1,n,n,n,n,n[2.33 µM],n
COc1ccc(C(=O)c2ccccc2Cl)cc1,n,n,n,n,n,n
COC(=O)c1ccc(-c2ccco2)n1Cc1cc(C)ccc1C,n,n,n,n,n,n
Cc1ccc(-c2cc(C(=O)N3CCCc4ccccc43)c3ccccc3n2)cc1,n,n,n,n,n[12.7 µM],n
COCCc1noc([C@@H]2CC(F)(F)CN2C(=O)c2ccc(C)cn2)n1,x,x,x,x,x,n
CCc1n[nH]c(CC2CCN(C(=O)Cc3cccc(F)c3)CC2)n1,x,x,x,x,x,n
SMILES,Sfp PPTase inh,BAZ2B block,HP1b binding inh,JMJD2A Tudor inh,G9a block,ALOX12 inh
CC(=O)Nc1ccc(S(=O)(=O)C(C#N)c2nc3ccccc3nc2NCCO)cc1 (configuration not stated),n,n,n,n[11.4 µM],u,n
Cc1cccc(C(=O)NNC(=O)c2cc3cc4ccccc4nc3s2)c1,n,n,n,n,x,n
CCOC(=O)c1c(NC(=O)C[n+]2ccc(Cc3ccccc3)cc2)sc(C)c1C,25µM,n,n,n,45µM,45µM
COc1ccc(NC(=O)CSc2nc(Cl)nc3nc[nH]c23)cc1OC,x,x,x,x,x,n
CC(C)Cn1cc(NC(=O)N2CCN(c3cccc(C(F)(F)F)c3)CC2)c2ccccc2c1=O,x,n,n,n,n,n
O=C(CSc1nnc(Cc2cccs2)n1Cc1ccco1)Nc1ccc(Br)cc1,14.1µM,n,n,n,u,n
Cc1csc(NC(=O)COc2cccc3ccccc23)n1,x,x,x,x,x,n
O=C(CSC1=NS(=O)(=O)c2ccccc21)Nc1ccccc1,13µM,u,n,n,7.9µM,n
O=[N+]([O-])c1ccc(Cl)c(CN2CCN(c3ncccn3)CC2)c1,n,u,n,u,70.8µM,u
Cc1ccccc1CCC1CCCN(S(=O)(=O)c2cccnc2)C1 (configuration not stated),x,x,x,x,x,n
COc1cc2c(cc1OC)-c1n[nH]c(=S)n1C(C)(C)C2,n,n,n,39.8µM,3.98µM,n
